Assay outcomes (PubChem)
p53 reactivation: mutant p53 re-activation in reporter cells; 320,000 compounds, 0.063% hits; H1299 p53-A138V BP100-luciferase reporter, luminescence, 24 h; Potency, µM (series often up to 92.2 µM), inactives show top-dose activity change, positive = activation, most hits filed as activators; AID 504706; also: potency is read from the fitted curve at half-maximal effect; % of control where 0% means no effect; nearly all actives have a fitted effect of over 45% in size
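p53-null H1299 cells stably carrying temperature-sensitive p53-A138V and a BP100-luciferase reporter were pinned with compounds (4-point, 1:5 series) and held 24 hrs at 37 deg C. Luminescence was read 10 min after detection reagent.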
KCNH2 3.1 inh: inhibitors of human KCNH2 3.1 potassium channel isoform. U2OS KCNH2 3.1, thallium flux FluxOr; active compounds read low. AID 720553. activity change, % (tested at about 1.8 µM). 340,000 compounds, 0.95% hits;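 active = maximum activity change below -70%; inconclusive = maximum activity change from -70% to -50%; inactive = maximum activity change above -50%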;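 also: thallium influx rate constant from kinetic fluorescence after stimulation buffer; % is scaled to controls: 0 for no effect and ±100 for the full control effect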
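Measured as rate of thallium-driven FluxOr signal in transduced U2OS cells carrying the 3.1 channel, read kinetically for 2 min upon stimulation; values are rate constants scaled to DMSO control wells.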
S-ASM inh: human S-ASM enzyme inhibition; P17405; placental ASM, HMU-PC fluorogenic substrate, 60 min; Potency, µM (highest dose often 57.5 µM), without a hit: at the highest dose activity change, negative = inhibition, actives largely listed as inhibitors; 340,000 compounds, 0.006% hits; AID 504937; also: potency is read from the fitted curve at half-maximal effect
Target sequence (P17405 47-631 limits assumed): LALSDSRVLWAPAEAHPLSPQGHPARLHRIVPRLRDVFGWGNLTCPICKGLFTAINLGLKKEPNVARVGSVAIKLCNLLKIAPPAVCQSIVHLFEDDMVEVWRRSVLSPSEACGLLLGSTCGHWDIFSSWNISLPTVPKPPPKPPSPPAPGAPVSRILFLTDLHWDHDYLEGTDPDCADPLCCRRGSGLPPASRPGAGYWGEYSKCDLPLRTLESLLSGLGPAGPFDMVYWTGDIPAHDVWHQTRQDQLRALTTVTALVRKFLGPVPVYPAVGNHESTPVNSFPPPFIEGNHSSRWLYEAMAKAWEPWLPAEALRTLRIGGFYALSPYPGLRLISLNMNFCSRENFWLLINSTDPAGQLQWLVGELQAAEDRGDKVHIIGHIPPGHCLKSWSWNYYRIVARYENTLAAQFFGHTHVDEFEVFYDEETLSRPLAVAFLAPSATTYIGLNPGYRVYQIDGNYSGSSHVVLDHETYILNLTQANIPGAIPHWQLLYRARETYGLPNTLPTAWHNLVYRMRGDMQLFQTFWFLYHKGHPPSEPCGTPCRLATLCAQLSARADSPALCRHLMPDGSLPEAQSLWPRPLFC
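Fluorescence read-out (Ex 386 nm, Em 447 nm) after stopping the reaction at pH 10. Enzyme: ASM from human placenta; substrate HMU-PC0, 9 uM final; 60 min, 37 °C. Compound preincubation 10 min, ambient temperature.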
Mm-Cpn inhibitor: inhibitors of Methanococcus maripaludis chaperonin TRiC (MmCpn) | purified Mm-Cpn ATPase, ADP Transcreener TR-FRET | 330,000 compounds, 0.031% hits | Potency, µM (series often up to 76.9 µM), inactives show top-dose activity, negative = inhibition, most hits filed as inhibitors; also: potency is read from the fitted curve at half-maximal effect; % is scaled to controls: 0 for no effect and ±100 for the full control effect; nearly all actives have a fitted effect of over 80% in size
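Reaction buffer contained 30 mM Tris pH 7.4, 100 mM KCl, 5 mM MgCl2 and 1 mM DTT. Mm-CPN (25 nM final) hydrolysed 10 uM ATP over 30 min at 37°C; ADP was read by HTRF.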
KCNH2 WT inh: blocks the wildtype human KCNH2 potassium channel | U2OS, BacMam KCNH2, thallium flux FluxOr; active compounds read low | AID 720551 | activity change, % at 1.84 µM | 340,000 compounds, 0.37% hits | Q12809;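 active = maximum activity change below -70%; inconclusive = maximum activity change between -70% and -50%; inactive = maximum activity change above -50%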; also: % is scaled to controls: 0 for no effect and ±100 for the full control effect
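U2OS cells were transduced with wild-type KCNH2 virus (2.03 x 10^8 / mL) for 4 h at room temperature, then cultured overnight at 37 C. Thallium flux was read with FluxOr dye. Rate constants were normalized to DMSO controls.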
uPA surface inh: inhibitors of cell surface uPA generation | cell surface uPA generation assay, qHTS | Potency, µM (top dose mostly 38.3 µM), without a hit: at the top dose activity change, negative = inhibition, most hits filed as inhibitors | 330,000 compounds, 0.31% hits | AID 540303; active = well fitted inhibition curve with a large enough effect; inconclusive = small, poorly fitted or top-dose-only effect; inactive = no such curve, though single readings can be large or run the other way; tested in mouse RAW 264.7 cells; also: potency is read from the fitted curve at half-maximal effect; % is scaled to controls: 0 for no effect and ±100 for the full control effect; nearly all actives have a fitted effect of over 55% in size
Active calls of the source: *; i = inactive; ? = inconclusive; / = no result given; [ ] = dose if it differs, or a comment. Only some compounds are listed: those with a hit (about 1.4% of all), similar ones and a draw of the others. Unless noted, calls follow the shape of the dose curve; as a rule, active = well fitted curve in the direction sought with a large enough effect; inconclusive = small, poorly fitted or top-dose-only effect, or another doubt; inactive = no such curve, though single readings can be large; an effect the other way counts as inactive or inconclusive.

SMILES	p53 reactivation	KCNH2 3.1 inh	S-ASM inh	Mm-Cpn inhibitor	KCNH2 WT inh	uPA surface inh
NC(=O)CC(NC(=O)c1ccccc1)c1ccc(NC2CCN(Cc3ccccc3)CC2)c([N+](=O)[O-])c1 (stereo not given)	/	2	-1%	-12%	-6	2%
C/C(=N\Nc1ncnc2sc(C)c(C)c12)c1ccccn1	?	-8	-3%	0%	-73*	5%
CCOC(=O)c1[nH]c2c(c1C)C(=O)CC(c1ccc(F)cc1)C2 (stereo not given)	4%	11	0%	-2%	2	1.3µM*
Cc1cccc(NS(=O)(=O)c2ccc(C(=O)NCC3(N4CCCCC4)CCCCC3)cc2)c1C	-4%	-78*	/	-1%	8	-7%
C[C@@H]1CCC[C@]2(O[C@H](CCO)C[C@@H](O)[C@@H]2O)O1	/	23	2%	/	-16	8%
CN(C)c1nc(N)c2nccnc2n1	/	-15	1%	/	3	4%
CC1=NN(C(N)=S)C(=O)C1N=Nc1ccc(F)cc1 (stereo not given)	25µM*	-16	-2%	-1%	0	-2%
CCOc1ccc(S(=O)(=O)NCCCN2CCOCC2)c2ccccc12	-8%	-27	-1%	-4%	-3	0%
Cc1ccc(S(=O)(=O)N/N=C2/CC(c3ccccc3)Oc3ccccc32)cc1 (stereo not given)	4%	-110*	-8%	-1%	-5	-3%
Cn1cnc([N+](=O)[O-])c1S(=O)(=O)Oc1ccc(Cl)cc1	/	-20	7%	/	-1	-15%
O=C(CN1CCN(C(=O)C2CCN(C(=O)/C=C/c3ccccc3)CC2)CC1)Nc1ccc(F)cc1	/	-99*	0%	/	-39	-9%
COc1ccc(-c2c[n+](CC(=O)OC3CC(C)CCC3C(C)C)c3n2CCC3)cc1 (stereo not given)	-1%	-17	-3%	4%	-38	6.3µM*
CN1CCCN(S(=O)(=O)c2cccc(C#N)c2)CC1	-5%	-10	3%	4%	4	8%
C[C@@H]1CN([C@H](C)CO)C(=O)CCCn2nncc2CO[C@H]1CN(C)S(=O)(=O)c1ccc(Oc2ccccc2)cc1	/	-22	/	/	4	/
Cc1cc2n(n1)C(c1cn(-c3ccccc3)nc1C)Nc1ccccc1-2 (stereo not given)	5%	-136*	-3%	-12%	-125*	-6%
Cc1ccc(C)c(-n2cc(CNCCCn3cccn3)c(-c3ccccc3)n2)c1	0%	7	-2%	-1%	10	2%
C=CCNC(=O)c1ccc2c3n(nc2c1)-c1ccc(Cl)cc1CO3	/	9	4%	/	-6	5µM*
N#Cc1ccc(C(=O)NC2CCCCCCC2)cc1	35µM*	-2	-3%[11.5 µM]	0%	-4	0%
CC(NS(=O)(=O)c1cccc(C(=O)N(C)Cc2ccc(N3CCOCC3)cc2)c1)c1ccccc1 (stereo not given)	/	11	7%	/	9	16%
CN(CC(=O)Nc1cccc(F)c1)C(=O)c1ccccc1OCC(=O)Nc1cccc(C(F)(F)F)c1	0%	7	/	-1%	0	-11%
O=C(CN1C(=O)C(=O)N(C2CCCC2)C1=O)NCCc1ccc(Cl)cc1Cl	2%	-10	7%	1%	11	-5%
COc1cc(OC)c(OC)cc1CN1CCCC(C(=O)c2sccc2C)C1 (stereo not given)	-2%	-16	2%	2%	61	8%
COc1ccc(CNC(=O)COc2ccc(S(=O)(=O)N3CCCCC3)cc2)cc1	-9%	-13	-2%	-4%	-131*	-12%
CCOC(=O)C1(Cc2ccccc2)CCN(Cc2cccn2-c2nccs2)CC1	0%	-3	7%	0%	-1	-3%
O=C(NCC(c1ccco1)N1CCc2ccccc21)C(=O)Nc1ccc(F)cc1F (stereo not given)	6%	-16	-4%	-6%	-3	3.2µM*
SMILES	p53 reactivation	KCNH2 3.1 inh	S-ASM inh	Mm-Cpn inhibitor	KCNH2 WT inh	uPA surface inh
COc1ccc(Nc2nc(NCc3ccco3)nc(N/N=C/c3ccc(O)cc3)n2)cc1	?	-90*	-27%	-4%	-30	-4%
CN(C)CCCN(C(=O)c1ccco1)c1nc(-c2ccc(Cl)cc2)cs1	15%	-80*	-8%	0%	1	?
CCCCc1ccc(-c2nn[nH]n2)nc1	/	-16	/	/	-14	/
Cc1cc(=O)[nH]c(N/N=C/c2cc(C)n(CC(F)(F)F)c2C)n1	9%	-5	-1%	1%	8	0.25µM*
N#Cc1ccc(S(=O)(=O)N2CCCN(c3nc4ccc(Cl)cc4s3)CC2)cc1	-3%	-95*	-10%	6%	-74*	3%
O=C(c1ccccc1)c1cc([N+](=O)[O-])ccc1N1CCOCC1	?	3	-6%	0%	-1	-11%
O=C(Cn1ncn2c(cc3sccc32)c1=O)NC1CCCC1	4%	-77*	5%	1%	18	5%
CCCN1CCC(=O)N([C@H](COc2ccccc2)CC(C)C)CC1	10%	-6	-2%	0%	32	-13%
COC(=O)CNC(=O)CNC(=O)Nc1ccccc1Cl	1%	-77*	0%	-1%	-12	/
CCc1ccc(NC(=O)c2sc3nc4n(c(=O)c3c2C)CCC4)cc1	0%	-91*	-18%	-1%	8	-15%
O=c1c(S(=O)(=O)c2ccc(Cl)cc2)cn(Cc2cccc(F)c2)c2ccc(F)cc12	-8%	-82*	-1%	2%	?	8%
O=C(N/N=C/c1c(O)ccc2ccccc12)C(=O)N1CCCC1	/	-3	/	/	11	/
CN(CCc1ccccc1)C(=O)c1cccc(NC(=O)Cc2cccc(NC(=O)C3CCCN(C(=O)C4CCCC4)C3)c2)c1 (stereo not given)	/	-4	-2%	/	-10	3%
C[C@H]1CN([C@@H](C)CO)C(=O)CCCn2nncc2CO[C@H]1CN(C)C(=O)c1ccc2ccn(C)c2c1	/	3	/	/	-7	/
CN(C)c1ccc(/C=C2\SC(=S)N(Nc3ncc(C(F)(F)F)cc3Cl)C2=O)cc1	8%	-73*	-10%	-2%	-133*	/
O=C(COC(=O)C1CC2C=CC1C2)Nc1cccc(S(=O)(=O)N2CCOCC2)c1 (stereo not given)	-3%	-104*	1%	0%	2	-1%
CCOc1cccc(N2CCN(CCNC(=O)Nc3ccc(C)cc3)CC2)c1C	21%	-93*	0%	-6%	6	1%
COc1cccc(C(=O)Oc2ccccc2/C=C\C(=O)c2cc3ccccc3o2)c1	?	-1	-7%	-3%	-12	8.9µM*
COc1cc(CNc2nc3ccccc3n2Cc2ccccc2)ccc1O	/	3	/	/	17	/
CCCOc1ccc(N2C(=O)CC(N3CCN(c4ccc([N+](=O)[O-])cc4)CC3)C2=O)cc1 (stereo not given)	3%	?	-16%	-5%	-16	-1%
COC(=O)CCC(C)C1CCC2C3CCC4CC(O)CCC4(C)C3=CC(=O)C12C (stereo not given)	/	-9	-6%	/	-1	-2%
